Compound activity: PubChem, National Center for Advancing Translational Sciences (NCATS)
Most compounds without a hit are left out; they make up all but 19% or so of the library.
HT1080-NT tox: kills 2HG-producing HT-1080-NT fibrosarcoma cells. HT-1080-NT fibrosarcoma viability, CellTiter-Glo ATP luminescence, 48 h. Potency, µM (titrated, usually from 46.1 µM), without a hit: at the highest dose activity, negative = less viability, most hits filed as cytotoxic. actives 1.6% (n = 360,000). AID 686970;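 further: NT is the 2HG producing partner of a matched IDH1 knockdown line; potency means the concentration at half of the fitted maximal effect; 0% = DMSO-treated cells and -100% = media-only wells without cells; nearly all actives have a fitted effect of over 55% in size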
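Fibrosarcoma NT cells, 750 per well in 5% FBS RPMI, were exposed to compound for 48 hours. Viability: CellTiter-Glo luminescence.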
DT40 TDP1 no CPT: qHTS for Inhibitors of human tyrosyl-DNA phosphodiesterase 1 (TDP1): qHTS in cells in absence of CPT. DT40 Tdp1-/- hTDP1 cells, no CPT, ATP luminescence, 48 h. Potency, µM (titrated, usually from 46.2 µM), inactives show at the highest dose activity change, negative = growth inhibition, hits mostly inhibitors. actives 15% (n = 420,000); further: potency means the concentration at half of the fitted maximal effect; nearly all actives have a fitted effect of over 55% in size
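Growth kinetics read by CellTiter-Glo luminescence after ≥48 hr at 37 °C. Cells: DT40 Tdp1-/- stably carrying human TDP1, 400 per well, compound exposure in the absence of CPT (DMSO vehicle).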
DT40 TDP1 CPT: growth inhibition of DT40 Tdp1-/-;hTDP1 cells with camptothecin (screen for TDP1 inhibitors) | chicken DT40 Tdp1-/-;hTDP1 cells + 20 nM CPT, ATP luminescence, 48 h | Potency, µM (titrated, usually from 46.2 µM), without a hit: top-dose activity change, negative = growth inhibition, most hits filed as inhibitors | actives 12% (n = 420,000) | AID 686979; further: potency means the concentration at half of the fitted maximal effect; nearly all actives have a fitted effect of over 55% in size
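Chicken DT40 Tdp1-/- cells complemented with human TDP1, 400 cells/well, exposed to compounds plus 20 nM camptothecin for at least 48 h at 37 C; viability read as ATP content by CellTiter-Glo luminescence.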
IL-1B inflam inh: blocks inflammasome-driven IL-1 beta release. THP-1 LPS/ATP IL-1B secretion, AlphaLISA, 16 h; active compounds read low. activity change, % at 57.5 µM. actives 4.7% (n = 360,000); in the data active means activity change below about -50%; inconclusive means mostly about -30% to -49%
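THP-1 cells pretreated 1 hr with compounds (up to 57.5 uM final), then stimulated with LPS (250 ng/mL final) plus ATP (1.25 mM final); secreted IL-1B measured by AlphaLISA after 16 hr, decreased signal indicating inhibition.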
HT1080 IDH1KD tx: kills HT-1080 cells with IDH1 knockdown; HT-1080 IDH1 knockdown viability, ATP luminescence, 48 h; Potency, µM (top dose mostly 46.1 µM), for the others: top-dose activity, negative = toxicity, actives largely listed as cytotoxic; actives 2% (n = 360,000); AID 686971;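 further: potency means the concentration at half of the fitted maximal effect; 0% = DMSO wells and -100% = cell-free medium wells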
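In this qHTS, HT-1080 cells depleted of IDH1 are exposed for 48 h at 37 °C to compound titrations. Toxicity is scored from CellTiter-Glo luminescence, with DMSO as full viability and medium alone as none.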
An asterisk follows results filed as active; ! = not confirmed by another sample. Unless noted, the call rests on the fitted dose curve; in most records, active means well fitted curve in the direction sought with a large enough effect; inconclusive means small, poorly fitted or top-dose-only effect, or another doubt; inactive means no such curve, though single readings can be large; an effect the other way counts as inactive or inconclusive. Unless noted, on the % scale 0 is the no-effect control and ±100 the full control effect.

Results for CCCCCCCC1CC(CSC(=N)N)OC1=O (configuration not stated) ?
HT1080-NT tox: -15.5%; DT40 TDP1 no CPT: 20.6µM*; DT40 TDP1 CPT: 14.6µM*; IL-1B inflam inh: -98.5*; HT1080 IDH1KD tx: -27.1%

What do the screens show for `Cc1c(C(=O)OCC(=O)N(C)C2CCS(=O)(=O)C2)oc2ccc(Br)cc12` (configuration not stated)?
HT1080-NT tox: 6.5%; DT40 TDP1 no CPT: inconclusive; DT40 TDP1 CPT: inconclusive; IL-1B inflam inh: -10.1; HT1080 IDH1KD tx: -0.5%

What do the screens show for `COc1ccccc1C(=O)COC(=O)Cc1n[nH]c(=O)c2ccccc12`?
HT1080-NT tox: 5.7%; DT40 TDP1 no CPT: -27.3%; DT40 TDP1 CPT: 1.1%; IL-1B inflam inh: 5.8; HT1080 IDH1KD tx: 0.2%

What do the screens show for `O=C(/C=C/c1ccc(Cl)cc1)Nc1ccccc1N1CCOCC1`?
HT1080-NT tox: 12.3%; DT40 TDP1 no CPT: inconclusive; DT40 TDP1 CPT: inconclusive; IL-1B inflam inh: 0.1; HT1080 IDH1KD tx: 11.2%

Results for CN1CCN(S(=O)(=O)c2cccc(C(=O)NCc3ccc(Cl)cc3)c2)CC1 ?
HT1080-NT tox: 3.1%; DT40 TDP1 no CPT: 17.2%; DT40 TDP1 CPT: -10.8%; IL-1B inflam inh: 8.5; HT1080 IDH1KD tx: 1.6%

How did Cc1cccnc1-c1cccc2c1OC(CNC(=O)C(=O)c1ccccc1)C2 (configuration not stated) do in these assays?
DT40 TDP1 no CPT: -28.1%; DT40 TDP1 CPT: inconclusive

What do the screens show for `Cc1cccc(C(=O)N/N=C/c2ccc(OCC(=O)N3CCCCC3)cc2)c1`?
HT1080-NT tox: 1.5%; DT40 TDP1 no CPT: 2.0%; DT40 TDP1 CPT: inconclusive; IL-1B inflam inh: 10.3; HT1080 IDH1KD tx: -2.3%

What do the screens show for `Cc1ccc2c(=O)cc(C(=O)Nc3ccc(S(=O)(=O)Nc4nc(C)cc(C)n4)cc3)oc2c1`?
DT40 TDP1 no CPT: -25.5%; DT40 TDP1 CPT: -8.9%

What do the screens show for `COc1ccc(CC(=O)Nc2ccc3nc(Nc4cccc(Cl)c4)cc(C)c3c2)cc1`?
DT40 TDP1 no CPT: 5.8µM*; DT40 TDP1 CPT: 6.51µM*

Results for CCN1CCN(c2ccc(NC(=O)c3cccnc3)cc2Cl)CC1 ?
HT1080-NT tox: 11.0%; DT40 TDP1 no CPT: -22.7%; DT40 TDP1 CPT: -8.2%; IL-1B inflam inh: 6.4; HT1080 IDH1KD tx: 10.2%

How did CCCC(=O)N(Cc1cc2cc(OC)ccc2[nH]c1=O)c1ccccc1OC do in these assays?
HT1080-NT tox: -0.6%; DT40 TDP1 no CPT: inconclusive; DT40 TDP1 CPT: 14.6µM*; IL-1B inflam inh: -13.9; HT1080 IDH1KD tx: 4.0%

Results for COC(=O)c1ccc(NC(=O)CC2C(=O)N(c3ccccc3)C(=O)N2C2CCCC2)cc1 (configuration not stated) ?
DT40 TDP1 no CPT: 16.4µM*; DT40 TDP1 CPT: inconclusive

What do the screens show for `COc1cccc(OCC(O)CN(CCO)Cc2ccccc2)c1` (configuration not stated)?
HT1080-NT tox: -6.3%; DT40 TDP1 no CPT: -21.2%; DT40 TDP1 CPT: -20.4%; IL-1B inflam inh: 21.6; HT1080 IDH1KD tx: 0.2%

What do the screens show for `Cc1ccc(Cn2c(C(C)Nc3nc(-c4ccc(F)cc4)cs3)nc3cc(Cl)c(Cl)cc32)cc1` (configuration not stated)?
HT1080-NT tox: 0.4%; DT40 TDP1 no CPT: inconclusive; DT40 TDP1 CPT: 29.1µM*; IL-1B inflam inh: 30.5; HT1080 IDH1KD tx: -3.7%

How did CC(CC(=O)Nc1ccc2c(c1)c(=O)n(C)n2-c1ccc2ccccc2c1)C(F)(F)F (configuration not stated) do in these assays?
HT1080-NT tox: inconclusive; DT40 TDP1 no CPT: 2.59µM*; DT40 TDP1 CPT: 5.17µM*; IL-1B inflam inh: 58.7; HT1080 IDH1KD tx: inconclusive

How did C/C=C(\C)C(=O)NCCN1C2=NC[C@H](C(C)C)N2C[C@H]1Cc1ccc(O)cc1 do in these assays?
HT1080-NT tox: -0.1%; DT40 TDP1 no CPT: -5.4%; DT40 TDP1 CPT: -0.2%; IL-1B inflam inh: 26.3; HT1080 IDH1KD tx: -2.5%

Results for O=C(c1cccc(N2C(=O)C3CC=CCC3C2=O)c1)N1CCCc2ccccc21 (configuration not stated) ?
HT1080-NT tox: 6.2%; DT40 TDP1 no CPT: 1.46µM*; DT40 TDP1 CPT: inconclusive; IL-1B inflam inh: 18.4; HT1080 IDH1KD tx: 0.6%

What do the screens show for `CC1=C(C(=O)Nc2cc(C(=O)N3CCN(c4ccc(Cl)cc4)CC3)ccc2C)SCCO1`?
HT1080-NT tox: -6.8%; DT40 TDP1 no CPT: 14.6µM*; DT40 TDP1 CPT: 18.4µM*; IL-1B inflam inh: -29.2; HT1080 IDH1KD tx: -17.1%

How did CCOC(=O)/C=C/C(=O)Nc1cccc([N+](=O)[O-])c1 do in these assays?
HT1080-NT tox: inconclusive; DT40 TDP1 no CPT: 4.11µM*; DT40 TDP1 CPT: 1.64µM*; IL-1B inflam inh: -64.5*; HT1080 IDH1KD tx: -25.9%

How did COc1ccc(C)cc1Cn1c(S(C)(=O)=O)nc2ccccc21 do in these assays?
HT1080-NT tox: inconclusive; DT40 TDP1 no CPT: 20.6µM*; DT40 TDP1 CPT: 16.4µM*; IL-1B inflam inh: 15.6; HT1080 IDH1KD tx: -30.3%

What do the screens show for `C=CCSc1nnc(NC(=O)CSc2nc3ccccc3o2)s1`?
HT1080-NT tox: 0.5%; DT40 TDP1 no CPT: inconclusive; DT40 TDP1 CPT: 23.1µM*; IL-1B inflam inh: 0.0; HT1080 IDH1KD tx: 10.1%

What do the screens show for `Cc1cc(Cl)ccc1OCC(=O)NNC(=O)c1ccco1`?
HT1080-NT tox: -3.6%; DT40 TDP1 no CPT: -6.3%; DT40 TDP1 CPT: -5.9%; IL-1B inflam inh: -26.5; HT1080 IDH1KD tx: -3.5%

What do the screens show for `CC1CCCCC1NC(=O)CCNS(=O)(=O)c1cc(Br)cnc1N` (configuration not stated)?
HT1080-NT tox: 1.4%; DT40 TDP1 no CPT: inconclusive; DT40 TDP1 CPT: -20.8%; IL-1B inflam inh: 32.8; HT1080 IDH1KD tx: 10.3%

How did COc1ccc(NC(=O)Cn2c(=O)oc3cc(S(=O)(=O)N4CCCC4)ccc32)cc1 do in these assays?
HT1080-NT tox: 0.0%; DT40 TDP1 no CPT: -20.2%; DT40 TDP1 CPT: -18.2%; IL-1B inflam inh: -8.8; HT1080 IDH1KD tx: 6.3%

What do the screens show for `Cc1ccc(NC(=O)c2nc(S(C)(=O)=O)ncc2N(Cc2ccco2)Cc2ccccc2F)c(C)c1`?
DT40 TDP1 no CPT: 9.2µM*; DT40 TDP1 CPT: 11.6µM*

What do the screens show for `CC(=O)c1c(C)[nH]c(C(=O)Nc2cccc(S(=O)(=O)N3CCCCC3)c2)c1C`?
HT1080-NT tox: -18.0%; DT40 TDP1 no CPT: 14.6µM*; DT40 TDP1 CPT: inconclusive; IL-1B inflam inh: inconclusive; HT1080 IDH1KD tx: -19.4%

Results for COc1ccc(/C(C)=N/NC(=O)Cc2ccc(Cl)cc2)cc1 ?
HT1080-NT tox: -0.4%; DT40 TDP1 no CPT: -7.7%; DT40 TDP1 CPT: 11.2%; IL-1B inflam inh: 8.3; HT1080 IDH1KD tx: -7.5%

Results for COc1ccccc1C(=O)NCCC(=O)N(C)CC(=O)Nc1ccc(Cl)cc1 ?
HT1080-NT tox: 2.0%; DT40 TDP1 no CPT: -22.6%; DT40 TDP1 CPT: -4.1%; IL-1B inflam inh: 3.3; HT1080 IDH1KD tx: 4.3%
